Unmarked numbers belong to inactive results. Calls of active or inactive are those of the source.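 Rule for the calls: active = normalized viability below 100% at a tested concentration; inactive = the rest.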

As a reminder, the viability is a read-out of living cells in per cent, often relative to untreated cells.

One experiment is described as follows: drug combination growth inhibition, ovarian cancer – cell-based, oncology-focused library, rucaparib conditional, profiling panel (AID 1508598). Particulars: patient-derived ovarian cancer cells, CellTiter-Glo viability, 144 h; at 0.0195 µM; OCI-C5x cells; with rucaparib 10 µM; active compounds read low; 100% = cells with rucaparib alone. Background: Cellular ATP, detected with luciferase, serves as a proxy for viable cell number.
On to `O=C(CCCCCCC(=O)Nc1ccc([C@H]2O[C@@H](CSc3nc(-c4ccccc4)c(-c4ccccc4)o3)C[C@@H](c3ccc(CO)cc3)O2)cc1)NO`, for which the viability is 112%.
Take `CNC(=O)c1cc(Oc2ccc(NC(=O)Nc3ccc(Cl)c(C(F)(F)F)c3)c(F)c2)ccn1`: the viability was 114%.
For `CS(=O)(=O)N1CCc2c(-c3cnc(N)nc3)nc(N3CCOCC3)nc21`, the viability was 106%.
Same read-out and setting: with `Nc1ccn([C@@H]2O[C@H](CO)[C@@H](O)C2(F)F)c(=O)n1` the figure was 69.2% (active).
Same read-out and setting: the figure for `CNC(=O)c1cc(COc2nnc(Nc3ccc(Cl)cc3)c3ccoc23)ccn1` is 105%.

Still in this experiment, the particulars now being: patient-derived ovarian cancer cells, CellTiter-Glo viability, 144 h; at 0.0195 µM; OCI-C5x cells; without rucaparib; active compounds read low.
Take `O=C(CCCCCCC(=O)Nc1ccc([C@H]2O[C@@H](CSc3nc(-c4ccccc4)c(-c4ccccc4)o3)C[C@@H](c3ccc(CO)cc3)O2)cc1)NO`: the viability is 130%.
The same measure, in the same setting: the figure for `CNC(=O)c1cc(Oc2ccc(NC(=O)Nc3ccc(Cl)c(C(F)(F)F)c3)c(F)c2)ccn1` is 91.4% (active); for `CS(=O)(=O)N1CCc2c(-c3cnc(N)nc3)nc(N3CCOCC3)nc21` it is 125%.
As for `Nc1ccn([C@@H]2O[C@H](CO)[C@@H](O)C2(F)F)c(=O)n1`, the viability was 58.3% (active).
The same measure, in the same setting: the figure for `CNC(=O)c1cc(COc2nnc(Nc3ccc(Cl)cc3)c3ccoc23)ccn1` is 105%.

The same experiment, now with this note: patient-derived ovarian cancer cells, CellTiter-Glo viability, 144 h; at 0.0195 µM; OCI-P5x cells; with rucaparib 20 µM; active compounds read low; 100% = cells with rucaparib alone.
Regarding `O=C(CCCCCCC(=O)Nc1ccc([C@H]2O[C@@H](CSc3nc(-c4ccccc4)c(-c4ccccc4)o3)C[C@@H](c3ccc(CO)cc3)O2)cc1)NO`, the viability is 72% (active).
As for `CNC(=O)c1cc(Oc2ccc(NC(=O)Nc3ccc(Cl)c(C(F)(F)F)c3)c(F)c2)ccn1`, the viability is 115%.
On the same count and under the same terms, the figure for `CS(=O)(=O)N1CCc2c(-c3cnc(N)nc3)nc(N3CCOCC3)nc21` is 115%; for `Nc1ccn([C@@H]2O[C@H](CO)[C@@H](O)C2(F)F)c(=O)n1` it is 47.3% (active).
Still for that read-out and setting: the figure for `CNC(=O)c1cc(COc2nnc(Nc3ccc(Cl)cc3)c3ccoc23)ccn1` is 104%.

The same experiment, now with this note: patient-derived ovarian cancer cells, CellTiter-Glo viability, 144 h; at 0.0195 µM; OCI-P5x cells; without rucaparib; active compounds read low.
Turning to `O=C(CCCCCCC(=O)Nc1ccc([C@H]2O[C@@H](CSc3nc(-c4ccccc4)c(-c4ccccc4)o3)C[C@@H](c3ccc(CO)cc3)O2)cc1)NO`, the viability is 79.1% (active).
Regarding `CNC(=O)c1cc(Oc2ccc(NC(=O)Nc3ccc(Cl)c(C(F)(F)F)c3)c(F)c2)ccn1`, the viability is 116%.
Regarding `CS(=O)(=O)N1CCc2c(-c3cnc(N)nc3)nc(N3CCOCC3)nc21`, the viability is 111%.
On the same count and under the same terms, with `Nc1ccn([C@@H]2O[C@H](CO)[C@@H](O)C2(F)F)c(=O)n1` the figure was 22% (active).
Regarding `CNC(=O)c1cc(COc2nnc(Nc3ccc(Cl)cc3)c3ccoc23)ccn1`, the viability is 109%.

Still in this experiment, the particulars now being: patient-derived ovarian cancer cells, CellTiter-Glo viability, 144 h; at 0.0781 µM; OCI-C5x cells; with rucaparib 10 µM; active compounds read low; 100% = cells with rucaparib alone.
Regarding `O=C(CCCCCCC(=O)Nc1ccc([C@H]2O[C@@H](CSc3nc(-c4ccccc4)c(-c4ccccc4)o3)C[C@@H](c3ccc(CO)cc3)O2)cc1)NO`, the viability was 112%.
For `CNC(=O)c1cc(Oc2ccc(NC(=O)Nc3ccc(Cl)c(C(F)(F)F)c3)c(F)c2)ccn1`, the viability is 106%.
The same measure, in the same setting: with `CS(=O)(=O)N1CCc2c(-c3cnc(N)nc3)nc(N3CCOCC3)nc21` the figure was 87.7% (active).
Same read-out and setting: with `Nc1ccn([C@@H]2O[C@H](CO)[C@@H](O)C2(F)F)c(=O)n1` the figure was 56.5% (active); with `CNC(=O)c1cc(COc2nnc(Nc3ccc(Cl)cc3)c3ccoc23)ccn1`, 109%.

Still in this experiment, the particulars now being: patient-derived ovarian cancer cells, CellTiter-Glo viability, 144 h; at 0.0781 µM; OCI-C5x cells; without rucaparib; active compounds read low.
Regarding `O=C(CCCCCCC(=O)Nc1ccc([C@H]2O[C@@H](CSc3nc(-c4ccccc4)c(-c4ccccc4)o3)C[C@@H](c3ccc(CO)cc3)O2)cc1)NO`, the viability is 139%.
Take `CNC(=O)c1cc(Oc2ccc(NC(=O)Nc3ccc(Cl)c(C(F)(F)F)c3)c(F)c2)ccn1`: the viability was 88.4% (active).
On the same count and under the same terms, the figure for `CS(=O)(=O)N1CCc2c(-c3cnc(N)nc3)nc(N3CCOCC3)nc21` is 115%.
As for `Nc1ccn([C@@H]2O[C@H](CO)[C@@H](O)C2(F)F)c(=O)n1`, the viability was 47.8% (active).
On the same count and under the same terms, with `CNC(=O)c1cc(COc2nnc(Nc3ccc(Cl)cc3)c3ccoc23)ccn1` the figure was 110%.

Staying with this experiment, now noted: patient-derived ovarian cancer cells, CellTiter-Glo viability, 144 h; at 0.0781 µM; OCI-P5x cells; with rucaparib 20 µM; active compounds read low; 100% = cells with rucaparib alone.
In the case of `O=C(CCCCCCC(=O)Nc1ccc([C@H]2O[C@@H](CSc3nc(-c4ccccc4)c(-c4ccccc4)o3)C[C@@H](c3ccc(CO)cc3)O2)cc1)NO`, the viability was 102%.
On the same count and under the same terms, with `CNC(=O)c1cc(Oc2ccc(NC(=O)Nc3ccc(Cl)c(C(F)(F)F)c3)c(F)c2)ccn1` the figure was 115%; with `CS(=O)(=O)N1CCc2c(-c3cnc(N)nc3)nc(N3CCOCC3)nc21`, 112%; with `Nc1ccn([C@@H]2O[C@H](CO)[C@@H](O)C2(F)F)c(=O)n1`, 50.9% (active).
Take `CNC(=O)c1cc(COc2nnc(Nc3ccc(Cl)cc3)c3ccoc23)ccn1`: the viability is 101%.

The same experiment, now with this note: patient-derived ovarian cancer cells, CellTiter-Glo viability, 144 h; at 0.0781 µM; OCI-P5x cells; without rucaparib; active compounds read low.
`O=C(CCCCCCC(=O)Nc1ccc([C@H]2O[C@@H](CSc3nc(-c4ccccc4)c(-c4ccccc4)o3)C[C@@H](c3ccc(CO)cc3)O2)cc1)NO`: the viability is 106%.
On the same count and under the same terms, with `CNC(=O)c1cc(Oc2ccc(NC(=O)Nc3ccc(Cl)c(C(F)(F)F)c3)c(F)c2)ccn1` the figure was 110%; with `CS(=O)(=O)N1CCc2c(-c3cnc(N)nc3)nc(N3CCOCC3)nc21`, 110%; with `Nc1ccn([C@@H]2O[C@H](CO)[C@@H](O)C2(F)F)c(=O)n1`, 25.3% (active).
Take `CNC(=O)c1cc(COc2nnc(Nc3ccc(Cl)cc3)c3ccoc23)ccn1`: the viability was 109%.

For the origin of these results see PubChem BioAssay.
